Shiga toxin inh: A qHTS for Small Molecule Inhibitors of Shiga Toxin; Vero cells, Shiga toxin protein synthesis inhibition reporter; 290,000 compounds, 9.2% hits; inhibition, % at 38.7 µM; in the data active = inhibition mostly above about 28%, no sharp cut-off; inactive = mostly below about 43%; also: 0% is about no effect
FMDV inh: High Throughput Screening for Foot and Mouth Disease Virus Antivirals | FMDV antiviral cell-based qHTS | Potency, µM (titrated, usually from 57.9 µM), for inactives: at the top dose activity change, negative = inhibition, most hits filed as inhibitors | 410,000 compounds, 1.2% hits | AID 1159524, 2015; calls by dose curve; tested in HEK293T cells; also: read-out not given here; potency is read from the fitted curve at half-maximal effect; % is scaled to controls: 0 for no effect and ±100 for the full control effect; nearly all actives have a fitted effect of over 45% in size
CHX counter: Cycloheximide Counterscreen for Small Molecule Inhibitors of Shiga Toxin; cell reporter, cycloheximide protein synthesis inhibition counterscreen; max response, %; 300,000 compounds, 12% hits; in the data active = max response mostly above about 13%, no sharp cut-off; inactive = mostly below about 14%; also: read at 38.3 µM for the half of the compounds with a filed dose; 0% is about no effect
Sm TGR inh: qHTS Assay for the Inhibitors of Schistosoma Mansoni Peroxiredoxins; 360,000 compounds, 3% hits; Potency, µM (highest dose often 114 µM), inactives show at the top dose activity change, negative = inhibition, most hits filed as inhibitors; Schistosoma mansoni thioredoxin glutathione reductase (TGR), Q962Y6; purified TGR, DTNB reduction, TNB absorbance 405 nm; active = well fitted inhibition curve with a large enough effect; inconclusive = small, poorly fitted or top-dose-only effect; inactive = no such curve, though single readings can be large or run the other way; also: potency is read from the fitted curve at half-maximal effect; % is scaled to controls: 0 for no effect and ±100 for the full control effect; nearly all actives have a fitted effect of over 60% in size
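Kinetic colorimetric format: TGR-catalysed, NADPH-driven DTNB reduction monitored via TNB absorbance. Enzyme dispensed at 20 nM; compound exposure 15 min at room temperature before reaction start.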
* hit, by the source's call; i = inactive; ? = inconclusive; · = no result given; + = active, no number; [ ] = another dose, or the depositor's remark. A selection: hits, their analogues and other compounds. The true share with any hit is near 12%.

SMILES	Shiga toxin inh	FMDV inh	CHX counter	Sm TGR inh
O=C(O)c1ccccc1-c1c2cc(Br)c(=O)c(Br)c-2oc2c(Br)c(O)c(Br)cc12	24	·	1	·
COc1cc(-c2nc3oc4ccccc4c(=O)c3c(=O)n2Cc2ccco2)cc(OC)c1OC	40*	0%	22*	?
CO/N=C/c1ccc(N2CCOCC2)c([N+](=O)[O-])c1	4	-4%	19	-1%
O=C(Nc1cccnc1Cl)c1cccc(F)c1	6	·	10	-14%
COc1ccc(C2C=C3CNS(=O)(=O)C3CC2OC(=O)c2ccc(Cl)cc2)cc1 (stereo not given)	1	·	-2	·
C=C(C)COc1ccc(-c2[nH]ncc2Oc2ccc(OC)cc2)c(O)c1	30	23%	22*	23%
Cc1cc(C(=O)N/N=C/c2cccnc2)n[nH]1	22	-3%	2	11%
COc1ccnc(CSC(N)=Nc2ccccc2OC)c1	91*	-28%	75*	-34%
O=c1c2cn[nH]c2nc(SCc2cccc(Br)c2)n1-c1ccc(Cl)cc1	·	0%	·	-2%
CCN(CC)c1ccc2cc(C(=O)Nc3ccccn3)c(=O)oc2c1	63*	-3%	79*	-2%
CN(C)c1ncc2nc(-c3cc(F)cc(F)c3)c(=O)n(C3CC3)c2n1	·	-9%	·	·
C=CCSc1nnc2c(n1)[nH]c1c(C)cccc12	60*	·	40*	-5%[11.4 µM]
CC(=O)COc1cccc2ccc(/C=C/c3ccc(Br)s3)nc12	36*	-3%	20	-1%
CCCCc1nc2cc(C(=O)N3CCN(c4cnccn4)CC3)ccc2o1	11	6%	11	-9%
O=S(=O)(CCSc1ccccn1)c1nc2ccccc2s1	-2	?	20*	0.79µM*
CC[C@H](C)[C@H](NC(=O)[C@@H](NC(=O)CNC(=O)[C@@H](N)CC(C)C)[C@@H](C)O)C(=O)N1CCC[C@H]1C(=O)NCC(=O)O	-8	·	0	·
CSc1ccc(C2C(C#N)=C(N)Oc3c2ccc(=O)c2c(C)oc(C)c32)cc1 (stereo not given)	-10	0%	2	28µM*
O=C(COC(=O)c1cncc(Br)c1)NC1CC1	-14	16%	16*	-2%
CCCC[C@H](NC(C)=O)C(=O)N[C@@H](CCC(=O)O)C(=O)N[C@@H](Cc1cnc[nH]1)C(=O)N[C@H](Cc1ccccc1)C(=O)N[C@@H](CCCN=C(N)N)C(=O)N[C@H](Cc1c[nH]c2ccccc12)C(=O)NCC(N)=O	-7	·	-7	·
O=S(=O)(O)c1cccc2c(N=Nc3ccc(O)c4ncccc34)cccc12	-4	?	1	-31%
CC(C)(C)C(=O)CSc1ncnc2c1cnn2-c1ccccc1	62*	-11%	43*	15%
O=C(c1cn(CC2CCCCC2)nn1)N1CCN(c2ccc(F)cc2)CC1	49*	-22%	30*	-18%
CC(=O)c1ccc(NC(=S)NCCc2ccc(S(N)(=O)=O)cc2)cc1	99*	0%	32*	40µM*
CO[C@H]1C=CO[C@@]2(C)Oc3c(C)c(O)c4c(O)c(c5c(nc6cc(C)ccn65)c4c3C2=O)NC(=O)/C(C)=C\C=C[C@H](C)[C@H](O)[C@@H](C)[C@@H](O)[C@@H](C)[C@H](OC(C)=O)[C@@H]1C	·	-18%	·	·
CSc1ccc(-c2nc3ccc(C)cn3c2Nc2ccccc2C)cc1	·	0%	·	4%
SMILES	Shiga toxin inh	FMDV inh	CHX counter	Sm TGR inh
Nn1c(SCc2ccc(F)cc2)nnc1-c1ccccn1	68*	59%	34*	-6%
O=C(Nc1ccccc1Cl)c1ccc(-n2cccn2)c([N+](=O)[O-])c1	42*	8%	16	?
COc1cc(OC)c(OC)cc1/C=C1\CC(C)C/C(=C\c2cc(OC)c(OC)cc2OC)C1=O (stereo not given)	4	13µM*	-1	-30%
Cc1cc(C)nc(-n2nc(C)c3c2NC(=O)CC3c2cccc(O)c2)n1 (stereo not given)	·	-17%	·	4%
O=C(OCn1ncc(Br)c(Br)c1=O)c1c(F)cccc1F	3	·	17*	0.56µM*
CCOC(=O)/C=C1\Nc2ccccc2OC1=O	11	17%	21*	0%
Cc1ccc(NC(=O)c2sccc2-n2cccc2)c(Cl)c1	22	21%	31*	2%
CC(C(=O)Nc1ccc(C(=O)O)c(O)c1)N1C(=O)/C(=C\c2ccco2)SC1=S (stereo not given)	-7	-7%	1	7.1µM*
CCc1ccccc1NC(=O)N(C)CCc1c(C)nn(C)c1C	·	0%	·	3%
Cc1cc(NC(=O)c2c(F)cccc2Cl)no1	56*	44%	13*	-1%
CCn1c(NCc2ccco2)nc2c1c(=O)n(C)c(=O)n2C	18	-22%	2	-5%
COc1ccccc1OCC(=O)NNC(=O)C1CCN(c2ncnc3sc(C)c(C)c23)CC1	·	18µM*	·	-2%
O=C(CNC(=O)c1ccc(Cl)cc1Cl)OCC(=O)c1ccc2c(c1)OCCO2	73*	32%	31*	1%

High-throughput results deposited in PubChem by National Center for Advancing Translational Sciences (NCATS).
